# Assay results: PubChem BioAssay (Tox21)
# Several values for one entry are separate records, joined by “and”; a condition that tells them apart may be missing. Equal values may be shown once. Records with an inconclusive call do not appear. A call without a number means that no potency is given here. Activity calls are given as the source filed them. Unless noted, calls follow the shape of the dose curve; as a rule, active = well fitted cell-killing curve with a large enough effect in the repeat runs; inconclusive = weak or mixed curves; inactive = no such curve, though single readings can be large or run the other way.
# Tested on: not listed separately
# Assay: qHTS assay for identifying genotoxic compounds that show differential cytotoxicity against isogenic chicken DT40 cell lines with known DNA damage response pathways - Rad54/Ku70 mutant cell line (AID 743015); also: nearly all actives have a fitted effect of over 60% in size; also: potency is read from the fitted curve at half-maximal effect
# Details: DT40 Rad54/Ku70 mutant viability, CellTiter-Glo, 40 h; series mostly up to 66.8 µM
row,Compound,Potency
1,C[C@@H]1CN(c2c(F)c(F)c3c(=O)c(C(=O)O)cn(C4CC4)c3c2F)C[C@H](C)N1,inactive
2,FC(F)(F)C(Cl)(Cl)Cl,inactive
3,CN(C)Cc1ccccc1,inactive
4,CCCCc1ccc2nc(NC(=O)OC)[nH]c2c1,114 nM (active)
5,FC(F)(F)c1ccccc1,inactive
6,Cc1ncc(CO)c(CN)c1O,inactive
7,CCc1cc(Cl)c(OC)c(C(=O)NC[C@@H]2CCCN2CC)c1O,11.9 µM (active) and 10.1 µM (active)
8,Cc1nnc(SCC2=C(C(=O)O)N3C(=O)[C@@H](NC(=O)Cn4cnnn4)[C@H]3SC2)s1,inactive
9,O=C1CCCCCCCCCCC(=O)OCCO1,inactive
10,CC(C)(CO)[C@@H](O)C(=O)NCCC(=O)O,inactive
11,CCOC(=O)C1CC(=O)C(=C(O)C2CC2)C(=O)C1 (stereo unspecified),inactive
12,CCOc1ccccc1N,inactive

# Tested on: not listed separately
# Assay: qHTS assay to identify small molecule antagonists of the androgen receptor (AR) signaling pathway - cell viability counter screen (AID 743033; also: nearly all actives have a fitted effect of over 45% in size)
# Details: AR-bla HEK293 viability, CellTiter-Glo luminescence, 16 h; series mostly up to 58.5 µM
row,Compound,outcome
1,NCCCN1CCN(CCCN)CC1,inactive
2,CCOC(=O)[C@H](CCc1ccccc1)N[C@@H](C)C(=O)N1Cc2cc(OC)c(OC)cc2C[C@H]1C(=O)O,inactive
3,COc1ccc(S(=O)(=O)Nc2nnc(CC(C)C)s2)cc1,inactive
4,C[C@]12C(=O)OC(=O)[C@H]1[C@H]1C=C[C@@H]2C1,inactive
5,COC(C)CCO (stereo unspecified),inactive
6,Cn1cnc2c(F)c(Nc3ccc(Br)cc3Cl)c(C(=O)NOCCO)cc21,inactive
7,Cc1cc(S(=O)(=O)O)c(N)cc1Cl,inactive
8,OC[C@H]1O[C@@H](O[C@H]2[C@H](O)[C@@H](O)[C@H](O)O[C@@H]2CO)[C@H](O)[C@@H](O)[C@H]1O,inactive
9,C=CCc1cc(OC)c(O)c(C(=O)NCCO)c1,inactive
10,COc1ccccc1OCC(O)COC(N)=O (stereo unspecified),inactive
11,OCC(CBr)(CBr)CBr,inactive
12,CC1=C2[C@H](/C=C(\C)C(=O)O)CC[C@@H](C)[C@H]2CC1,inactive
13,OCCN(CCO)c1ccccc1,inactive
14,CC(C)C(=O)OC/C=C/c1ccccc1,inactive
15,CCOC(=O)NCCC[Si](OCC)(OCC)OCC,inactive
16,O=C1C=CC(=O)O1,inactive
17,CN1CCN(C2=Nc3cc(F)ccc3Cc3ccccc32)CC1,inactive
18,Oc1ccccc1F,inactive

row,Compound,outcome
1,Nc1cccc(S(=O)(=O)O)c1,inactive
2,COC(=O)C(C)O (stereo unspecified),inactive
3,CC(C)O,inactive
4,CCCCC1CCC(=O)O1 (stereo unspecified),inactive
5,CC1(C)O[C@@H]2C[C@H]3[C@@H]4CCC5=CC(=O)CC[C@]5(C)[C@@]4(F)[C@@H](O)C[C@]3(C)[C@]2(C(=O)CCl)O1,inactive
6,C[C@@H]1CN(c2c(F)c(F)c3c(=O)c(C(=O)O)cn(C4CC4)c3c2F)C[C@H](C)N1,inactive
7,FC(F)(F)C(Cl)(Cl)Cl,inactive
8,CN(C)Cc1ccccc1,inactive
9,CCCCc1ccc2nc(NC(=O)OC)[nH]c2c1,inactive
10,FC(F)(F)c1ccccc1,inactive
11,Cc1ncc(CO)c(CN)c1O,inactive
12,CCc1cc(Cl)c(OC)c(C(=O)NC[C@@H]2CCCN2CC)c1O,inactive
13,Cc1nnc(SCC2=C(C(=O)O)N3C(=O)[C@@H](NC(=O)Cn4cnnn4)[C@H]3SC2)s1,inactive
14,O=C1CCCCCCCCCCC(=O)OCCO1,inactive
15,CC(C)(CO)[C@@H](O)C(=O)NCCC(=O)O,inactive
16,CCOC(=O)C1CC(=O)C(=C(O)C2CC2)C(=O)C1 (stereo unspecified),inactive
17,CCOc1ccccc1N,inactive

# Target: Androgen receptor (Homo sapiens) (UniProt P10275)
# Sequence (P10275 whole entry, looked up): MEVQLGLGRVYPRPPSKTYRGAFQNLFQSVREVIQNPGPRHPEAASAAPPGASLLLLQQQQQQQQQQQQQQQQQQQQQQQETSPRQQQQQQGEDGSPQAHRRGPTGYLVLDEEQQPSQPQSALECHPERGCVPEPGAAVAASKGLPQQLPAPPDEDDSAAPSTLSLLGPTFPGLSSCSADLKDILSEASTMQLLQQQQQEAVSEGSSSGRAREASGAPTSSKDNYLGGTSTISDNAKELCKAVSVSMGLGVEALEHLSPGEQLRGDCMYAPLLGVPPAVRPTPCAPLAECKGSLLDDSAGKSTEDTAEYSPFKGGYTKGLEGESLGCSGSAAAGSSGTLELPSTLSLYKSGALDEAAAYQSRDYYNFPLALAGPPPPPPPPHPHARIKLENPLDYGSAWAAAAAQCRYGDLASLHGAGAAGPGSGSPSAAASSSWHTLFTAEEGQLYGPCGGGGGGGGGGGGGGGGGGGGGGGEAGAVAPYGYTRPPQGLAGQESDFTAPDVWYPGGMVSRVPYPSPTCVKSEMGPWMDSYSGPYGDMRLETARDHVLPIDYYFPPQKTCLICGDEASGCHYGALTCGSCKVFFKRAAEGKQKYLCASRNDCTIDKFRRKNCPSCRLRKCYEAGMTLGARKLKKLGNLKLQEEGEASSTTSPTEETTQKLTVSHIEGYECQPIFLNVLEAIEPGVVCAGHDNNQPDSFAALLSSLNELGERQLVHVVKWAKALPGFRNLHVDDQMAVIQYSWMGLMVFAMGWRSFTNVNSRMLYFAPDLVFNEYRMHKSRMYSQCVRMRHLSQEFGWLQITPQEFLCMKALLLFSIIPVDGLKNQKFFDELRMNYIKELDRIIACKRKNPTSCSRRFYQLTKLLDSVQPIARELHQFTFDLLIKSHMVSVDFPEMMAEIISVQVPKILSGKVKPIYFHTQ
# Assay: qHTS assay to identify small molecule antagonists of the androgen receptor (AR) signaling pathway (AID 743035; active = well fitted inhibition curve with a large enough effect in the signal ratio in the repeat runs, not every such curve was filed as active; the % refers to the signal ratio)
# Details: HEK293 AR-UAS-bla, R1881-stimulated, beta-lactamase FRET, 16 h; series mostly up to 58.5 µM
# Outline: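 HEK293 cells stably carrying a UAS-driven beta-lactamase reporter (AR-UAS-bla GripTite) were plated for 4 h at 37C, then given compound and the agonist R1881 and incubated 16 h. Reporter activity was read by LiveBLAzer B/G FRET fluorescence after 2 h at room temperature.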
row,Compound,Potency
1,NCCCN1CCN(CCCN)CC1,inactive
2,COC(C)CCO (stereo unspecified),inactive
3,Cn1cnc2c(F)c(Nc3ccc(Br)cc3Cl)c(C(=O)NOCCO)cc21,inactive
4,Cc1cc(S(=O)(=O)O)c(N)cc1Cl,inactive
5,OC[C@H]1O[C@@H](O[C@H]2[C@H](O)[C@@H](O)[C@H](O)O[C@@H]2CO)[C@H](O)[C@@H](O)[C@H]1O,inactive
6,OCCN(CCO)c1ccccc1,inactive
7,CN1CCN(C2=Nc3cc(F)ccc3Cc3ccccc32)CC1,inactive
8,Nc1cccc(S(=O)(=O)O)c1,inactive
9,COC(=O)C(C)O (stereo unspecified),inactive
10,C[C@@H]1CN(c2c(F)c(F)c3c(=O)c(C(=O)O)cn(C4CC4)c3c2F)C[C@H](C)N1,inactive
11,CN(C)Cc1ccccc1,inactive
12,Cc1ncc(CO)c(CN)c1O,inactive

# Target: Androgen receptor (Homo sapiens) (UniProt P10275)
# Assay: qHTS assay to identify small molecule agonists of the androgen receptor (AR) signaling pathway (AID 743036; active = well fitted activation curve with a large enough effect in the signal ratio in the repeat runs, with a control signal flat, not every such curve was filed as active; the % refers to the signal ratio)
# Details: HEK293 AR-UAS-bla GripTite, beta-lactamase FRET ratio, 16 h; series mostly up to 62.4 µM
# Outline: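 AR-bla HEK293 cells, 2,000/well; 4 h preincubation 37C/5% CO2; compound (DMSO) 16 h at 37C; LiveBLAzer B/G FRET substrate 2 h RT; fluorescence intensity read-out.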
row,Compound,outcome
1,NCCCN1CCN(CCCN)CC1,inactive
2,COC(C)CCO (stereo unspecified),inactive
3,Cn1cnc2c(F)c(Nc3ccc(Br)cc3Cl)c(C(=O)NOCCO)cc21,inactive
4,Cc1cc(S(=O)(=O)O)c(N)cc1Cl,inactive
5,OC[C@H]1O[C@@H](O[C@H]2[C@H](O)[C@@H](O)[C@H](O)O[C@@H]2CO)[C@H](O)[C@@H](O)[C@H]1O,inactive
6,CC1=C2[C@H](/C=C(\C)C(=O)O)CC[C@@H](C)[C@H]2CC1,inactive
7,OCCN(CCO)c1ccccc1,inactive
8,CN1CCN(C2=Nc3cc(F)ccc3Cc3ccccc32)CC1,inactive
9,Nc1cccc(S(=O)(=O)O)c1,inactive
10,COC(=O)C(C)O (stereo unspecified),inactive
11,CN(C)Cc1ccccc1,inactive
12,Cc1ncc(CO)c(CN)c1O,inactive
